Reference: the supplement of paper PMC3342239
Structures can show the parent of a compound that is named as a salt.

These molecules were tested on Saccharomyces cerevisiae (assay: fraction of cells in G1 phase (DNA content, flow cytometry); higher = more cells with unreplicated DNA (G1 delay)). Details: temperature: 30 C; YPD; JTY2953 pdr5 snq2 (sensitized); drug added to: cultures diluted from stationary phase; 6-7 h.
How it was run: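 S. cerevisiae in YPD at 30°C was treated with library drugs, with DMSO-only wells as reference. Sensitized JTY2953 cultures diluted 1∶200 from overnight received a final 20 µg/ml and were fixed after 6–7 h; other runs dosed dividing JTY2953 (fixed 6 h later) or BY4741 (4.33 h later). Ethanol-fixed cells were stained with SYTOX Green and 10,000 events read by flow cytometry. G1 fraction is the Dean-Jett-Fox G1 peak area over G1 plus G2/M areas.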

| Structure (SMILES) | fraction of cells in G1 phase |
| --- | --- |
| CC(=O)O[C@@]12CO[C@@H]1C[C@H](O)[C@@]1(C)C(=O)[C@H](O)C3=C(C)[C@@H](OC(=O)[C@H](O)[C@@H](NC(=O)OC(C)(C)C)c4ccccc4)C[C@@](O)([C@@H](OC(=O)c4ccccc4)[C@H]21)C3(C)C [Docetaxil] (24.7555 µM) | 0.507 |
| Clc1cccc(Cl)c1NC1=NCCN1 [Clonidine HCl] (75.0469 µM) | 0.504 |
| CC(C)NCC(O)c1ccc(O)c(O)c1 (racemic) [Isoproterenol HCl (rac)] (94.6687 µM) | 0.447 |
| CN1CCc2cccc3c2[C@H]1Cc1ccc(O)c(O)c1-3 [Apomorphine r (-)] (74.8137 µM) | 0.483 |
| CC(C)OC(=O)CCC/C=C\C[C@@H]1[C@@H](CC[C@@H](O)CCc2ccccc2)[C@H](O)C[C@@H]1O [Latanoprost] (46.2315 µM) | 0.528 |
| COCCOC(=O)C1=C(C)NC(C)=C(C(=O)OC/C=C/c2ccccc2)C1c1cccc([N+](=O)[O-])c1 (centres undefined) [Cilnidipine] (40.6064 µM) | 0.494 |
| N=C(N)NC(=O)Cc1c(Cl)cccc1Cl [Guanfacine HCl] (70.7818 µM) | 0.495 |
| O=S(=O)(c1cccc2cnccc12)N1CCCNCC1 (54.8998 µM) | 0.529 |
| Oc1ccc(C2CNCCc3c2cc(O)c(O)c3Cl)cc1 (centres undefined) [Fenoldopam mesylate] (65.41 µM) | 0.533 |
| CC(C)[N+]1(C)[C@@H]2CC[C@H]1CC(OC(=O)C(CO)c1ccccc1)C2 (some centres undefined) [Ipratropium Br] (60.1563 µM) | 0.508 |
| O=C(CCCN1CCC(O)(c2cccc(C(F)(F)F)c2)CC1)c1ccc(F)cc1 [Trifluperidol 2HCl] (48.8487 µM) | 0.563 |
| CC1=C(C)C(=O)C(CCCCC#CCCCC#CCO)=C(C)C1=O [Docebenone] (61.2671 µM) | 0.552 |
| CC(C)C[C@H](NC(=O)[C@@H](COC(C)(C)C)NC(=O)[C@H](Cc1ccc(O)cc1)NC(=O)[C@H](CO)NC(=O)[C@H](Cc1c[nH]c2ccccc12)NC(=O)[C@H](Cc1cnc[nH]1)NC(=O)[C@@H]1CCC(=O)N1)C(=O)N[C@@H](CCCNC(=N)N)C(=O)N1CCC[C@H]1C(=O)NNC(N)=O [Goserelin acetate] (15.755 µM) | 0.485 |
| CO[C@H]1/C=C/O[C@@]2(C)Oc3c(C)c(O)c4c(O)c(c(/C=N/N5CCN(C)CC5)c(O)c4c3C2=O)NC(=O)/C(C)=C\C=C\[C@H](C)[C@H](O)[C@@H](C)[C@@H](O)[C@@H](C)[C@H](OC(C)=O)[C@@H]1C [Rifampicin] (24.3025 µM) | 0.502 |
| CC[C@]1(O)C[C@@H]2CN(CCc3c([nH]c4ccccc34)[C@@](C(=O)OC)(c3cc4c(cc3OC)N(C)[C@H]3[C@@](O)(C(=O)OC)[C@H](OC(C)=O)[C@]5(CC)C=CCN6CC[C@]43[C@@H]65)C2)C1 [Vinblastine sulfate] (21.9998 µM) | 0.495 |
| NC(=O)OCC(COC(N)=O)c1ccccc1 [Felbamate] (83.9631 µM) | 0.505 |
| C[C@@H]1C(=O)O[C@H]2C[C@@]34[C@H]5C[C@@H](C(C)(C)C)[C@]36[C@@H](OC(=O)[C@@H]6O)O[C@@]4(C(=O)O5)[C@]21O [Ginkgolide a] (48.9705 µM) | 0.512 |
| COCCc1ccc(OCC(O)CNC(C)C)cc1 (centres undefined) [Metoprolol tartrate] (74.8023 µM) | 0.491 |
| CCCCCN(CCCCC)C(=O)C(CCC(=O)O)NC(=O)c1ccc(Cl)c(Cl)c1 (centres undefined) [Lorglumide] (43.5334 µM) | 0.482 |
| COc1ccc(CN(CCN(C)C)c2ccccn2)cc1 [Mepyramine maleate] (70.079 µM) | 0.495 |

| Structure (SMILES) | fraction of cells in G1 phase |
| --- | --- |
| C[C@H]1COc2c(N3CCN(C)CC3)c(F)cc3c(=O)c(C(=O)O)cn1c23 [Levofloxacin HCl] (55.344 µM) | 0.471 |
| Nc1nc2ccc(OC(F)(F)F)cc2s1 [Riluzole HCl] (85.3967 µM) | 0.551 |
| Clc1ccc2nsnc2c1NC1=NCCN1 [Tizanidine HCl] (78.8287 µM) | 0.504 |
| c1cnc(N2CCN(Cc3ccc4c(c3)OCO4)CC2)nc1 [Piribedil HCl] (67.0359 µM) | 0.532 |
| CC(=O)Oc1ccc(C(c2ccc(OC(C)=O)cc2)c2ccccn2)cc1 [Bisacodyl] (55.3402 µM) | 0.499 |
| CCCCC[C@H](O)/C=C/[C@H]1[C@H](O)CC(=O)[C@@H]1C/C=C\CCCC(=O)O [Dinoprostone] (56.7416 µM) | 0.487 |
| Cn1c(=O)c2c(ncn2CC2OCCO2)n(C)c1=O [Doxofylline] (75.1149 µM) | 0.465 |
| CCOC(=O)C1=C(C)NC(C)=C(C(=O)OC)C1c1cccc([N+](=O)[O-])c1 (centres undefined) [Nitrendipine] (55.4985 µM) | 0.472 |
| CN(C)CCC[C@@]1(c2ccc(F)cc2)OCc2cc(C#N)ccc21 [Escitalopram] (61.652 µM) | 0.496 |
| CCOC(=O)C1=C[C@]2(CC)CCCN3CCc4c(n1c1ccccc41)[C@@H]32 [Vinpocetine] (57.0671 µM) | 0.439 |
| Cc1ccccc1C(OCCN(C)C)c1ccccc1 (centres undefined) [Orphenadrine citrate] (43.3369 µM) | 0.522 |
| COc1cc2nc(N3CCN(C(=O)C4COc5ccccc5O4)CC3)nc(N)c2cc1OC (centres undefined) [Doxazosin mesylate] (44.2981 µM) | 0.442 |
| COC(=O)C1=C(C)NC(C)=C(C(=O)OCCN(C)Cc2ccccc2)C1c1cccc([N+](=O)[O-])c1 (centres undefined) [Nicardipine] (38.7597 µM) | 0.5 |
| CCOc1nc2cccc(C(=O)O)c2n1Cc1ccc(-c2ccccc2-c2nnn[nH]2)cc1 [Candesartan] (45.4065 µM) | 0.506 |
| CCC1=C(C)CN(C(=O)NCCc2ccc(S(=O)(=O)NC(=O)N[C@H]3CC[C@H](C)CC3)cc2)C1=O [Glimepiride] (40.7642 µM) | 0.481 |
| CCOC(=O)C1=C[C@@H](OC(CC)CC)[C@H](NC(C)=O)[C@@H](N)C1 [Oseltamivir] (64.0179 µM) | 0.472 |
| CS(=O)(=O)Nc1ccc([N+](=O)[O-])cc1Oc1ccccc1 [Nimesulide] (64.8687 µM) | 0.58 |
| CCCc1cc(C(N)=S)ccn1 [Prothionamide] (110.943 µM) | 0.482 |
| CC(=O)O[C@]1(C(C)=O)CC[C@H]2[C@@H]3C=C(Cl)C4=CC(=O)[C@@H]5C[C@@H]5[C@]4(C)[C@H]3CC[C@@]21C [Cyproterone acetate] (47.9675 µM) | 0.597 |
